# Assay results from PubChem BioAssay (EPA / NIEHS).
# Records with an inconclusive call do not appear. Calls of active or inactive are those of the source. Rule for the calls: active = hit-call score of the fitted dose curve at least 0.9, where 1 is the maximum; inconclusive = response in the unintended direction; inactive = score below 0.9.
# Read-out: Broad substrate specificity ATP-binding cassette transporter ABCG2 (Homo sapiens) (UniProt Q9UNQ0)
# Assay: CLD_ABCG2_24hr: CellzDirect (CLD) Gene Expression Assay for ABC Transporter (ABCG2) at 24 hours (AID 2283685)
# Experimental: CLD_24hr is a cell-based, multiplexed-readout assay that uses hepatocyte, a human liver primary cell, with measurements taken at 24 hours after chemical dosing in a 96-well plate.CLD_ABCG2_24hr is one of 16 assay component(s) measured or calculated from the CLD_24hr assay. It is designed to make measurements of mRNA induction, a form of inducible reporter, as detected with chemiluminescence signals by Quantitative Nuclease Protection Assay (qNPA) technology.Data from the assay component CLD_ABCG2_24hr was analyzed at the endpoint, CLD_ABCG2_24hr, in the positive analysis fitting direction relative to DMSO as the negative control and baseline of activity. Using a type of inducible reporter, gain-of-signal activity can be used to understand changes in the reporter gene as they relate to the gene ABCG2. Furthermore, this assay endpoint can be referred to as a primary readout. To generalize the intended target to other relatable targets, this assay endpoint is annotated to the transporter intended target family, where subfamily is ABC transporter.
# Human hepatocyte cultures were treated daily for two consecutive days with fresh dosing solutions containing appropriate concentrations of the 320 ToxCast chemicals (chemical identities were blinded to CellzDirect and other ToxCast collaborators), vehicle control (0.2% DMSO), and positive control inducers as summarized in Table 1. Due to the large number of treatment groups and chemicals examined, the ToxCast chemicals were divided into two groups (spanning two independent cultures of hepatocytes from separate donor preparations (Hu778: ToxCast plates 1 and 2; Hu776: ToxCast plates 3 and 4). Each preparation of human hepatocyte cultures was treated with respective vehicle control, medium only control, set of six positive controls/reference chemicals for the five hepatic receptor pathways, and a subset of eight of the ToxCast chemicals (indoxacarb, pyrithiobac-sodium, norflurazon, cyhalofop-butyl, methomyl, thiram, acetochlor, and propiconazole). These replicate data, coupled with internal replicates designed within the blinded ToxCast chemical library, provided additional data to evaluate interindividual differences between hepatocyte preparations and their potential impact on chemical profiles.Cell morphology and integrity were evaluated using phase-contrast microscopy as an indicator of hepatocyte cell health (Tyson & Green, 1987). Cultures for each treatment group (i.e., media, vehicle [0.2% DMSO], positive control inducers [multiple concentrations], and the ToxCast chemicals [multiple concentrations]) were observed and cell morphology was assessed relative to vehicle control cultures at each harvest time point (0, 6, 24, or 48 h). […] Images were evaluated at the conclusion of the study to assess changes in cell integrity and account for the effects of chemical exposure on uncharacteristic changes in concentration-dependent gene expression profiles. The results from these determinations of apparent cytotoxicity were annotated (yes/no) alongside the corresponding qNPA data for reference.At the conclusion of each treatment period, hepatocyte cultures (96-well) were washed with 1 volume of HBSS, lysed by addition of 25 ul ArrayPlate lysis buffer (HTG, Tucson, AZ), and 70 ul/well of Denaturation Oil, denatured by incubation at 95C for 10 min, and frozen at approximately -70C until analysis by nuclease protection assay (qNPA) (Roberts et al., 2007). For qNPA analysis, cell lysates were thawed at 50C for approximately 30 min, qNPA probes were added, and samples were incubated at 95C for 10 min to begin the detection process by denaturing the target RNA, dissociating the duplexes and secondary structure hybridization. At the conclusion of the hybridization period, S1 nuclease reagent was added to each sample to digest all nonprotected nucleotides at 50C for 60-90 min. […]
# Broad substrate specificity ATP-binding cassette transporter ABCG2 (Homo sapiens), sequence (Q9UNQ0 whole entry, looked up): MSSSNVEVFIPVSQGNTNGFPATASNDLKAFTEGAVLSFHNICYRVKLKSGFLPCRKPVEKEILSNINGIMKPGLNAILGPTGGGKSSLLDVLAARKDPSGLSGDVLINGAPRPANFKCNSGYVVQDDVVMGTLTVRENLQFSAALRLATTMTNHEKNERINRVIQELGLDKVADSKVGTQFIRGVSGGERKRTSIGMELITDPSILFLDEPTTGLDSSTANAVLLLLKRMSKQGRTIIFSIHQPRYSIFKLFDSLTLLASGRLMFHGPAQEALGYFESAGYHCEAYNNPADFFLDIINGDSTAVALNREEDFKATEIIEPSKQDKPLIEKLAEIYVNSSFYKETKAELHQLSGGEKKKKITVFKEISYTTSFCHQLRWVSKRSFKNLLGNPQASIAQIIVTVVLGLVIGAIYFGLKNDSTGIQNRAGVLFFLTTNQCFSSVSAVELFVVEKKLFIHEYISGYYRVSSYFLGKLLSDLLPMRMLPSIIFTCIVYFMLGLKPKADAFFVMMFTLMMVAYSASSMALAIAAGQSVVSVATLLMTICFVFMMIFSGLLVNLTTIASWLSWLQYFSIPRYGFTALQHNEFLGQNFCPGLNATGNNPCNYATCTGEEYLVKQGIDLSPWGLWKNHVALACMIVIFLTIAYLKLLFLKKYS
Compound,outcome,AC50
C#CCN1C(=O)COc2cc(F)c(N3C(=O)C4=C(CCCC4)C3=O)cc21,inactive,
COC(=O)c1ccccc1S(=O)(=O)NC(=O)Nc1nc(C)nc(OC)n1,inactive,
COc1cc(OC)nc(NC(=O)NS(=O)(=O)c2cc(NC=O)ccc2C(=O)N(C)C)n1,inactive,
COC(=O)c1ccccc1S(=O)(=O)NC(=O)N(C)c1nc(C)nc(OC)n1,inactive,
O=[N+]([O-])/N=C1\NCCN1Cc1ccc(Cl)nc1,inactive,
COP(=S)(OC)Oc1ccc([N+](=O)[O-])cc1,inactive,
ClC1C(Cl)C(Cl)C(Cl)C(Cl)C1Cl (centres undefined),inactive,
COP(=O)(OC)OC=C(Cl)Cl,inactive,
O=C(O)C(F)(F)C(F)(F)C(F)(F)C(F)(F)C(F)(F)C(F)(F)C(F)(F)F,inactive,
CC(C)(C)C(O)/C(=C\c1ccc(Cl)cc1Cl)n1cncn1 (centres undefined),inactive,
Clc1ccccc1-c1nnc(-c2ccccc2Cl)nn1,inactive,
CCCN(CCC)c1c([N+](=O)[O-])cc(C(F)(F)F)cc1[N+](=O)[O-],inactive,
O=C(O)COc1ccc(Cl)cc1Cl,inactive,
O=C(NC(=O)c1c(F)cccc1F)Nc1ccc(OC(F)(F)C(F)OC(F)(F)F)c(Cl)c1 (centres undefined),inactive,
CC(C)N(C(=O)COc1nnc(C(F)(F)F)s1)c1ccc(F)cc1,inactive,
C[C@H]1[C@H](c2ccc(Cl)cc2)SC(=O)N1C(=O)NC1CCCCC1,inactive,
[2H]C1([2H])[n+]2ccccc2-c2cccc[n+]2C1([2H])[2H],inactive,
CC[C@H](C)[C@H]1O[C@]2(C=C[C@@H]1C)C[C@@H]1C[C@@H](C/C=C(\C)[C@@H](O[C@H]3C[C@H](OC)[C@@H](O[C@H]4C[C@H](OC)[C@@H](O)[C@H](C)O4)[C@H](C)O3)[C@@H](C)/C=C/C=C3\CO[C@@H]4[C@H](O)C(C)=C[C@@H](C(=O)O1)[C@]34O)O2 (tested in a mixture with another compound),,4.64 µM (active)
O=S1OCC2C(CO1)C1(Cl)C(Cl)=C(Cl)C2(Cl)C1(Cl)Cl (centres undefined),inactive,
OCCOc1ccccc1,inactive,

Compound,outcome,AC50
CCOC1Oc2ccc(OS(C)(=O)=O)cc2C1(C)C (centres undefined),inactive,
CCN(CC)C(=O)SCc1ccc(Cl)cc1,inactive,
CCOc1nc(NC)nc(NC(=O)NS(=O)(=O)c2ccccc2C(=O)OC)n1,inactive,
O=S(=O)(O)C(F)(F)C(F)(F)C(F)(F)C(F)(F)C(F)(F)C(F)(F)C(F)(F)C(F)(F)F,inactive,
N#Cc1c(Cl)c(Cl)c(Cl)c(C#N)c1Cl,inactive,
CC(C)(C)C(O)C(Oc1ccc(Cl)cc1)n1cncn1 (centres undefined),inactive,
CCC(C)(C)C(=O)OC1=C(c2ccc(Cl)cc2Cl)C(=O)OC12CCCCC2,inactive,
CC(C)OC(=O)Nc1cccc(Cl)c1,inactive,
CCOCN(C(=O)CCl)c1c(C)cccc1CC,inactive,
O=C(O)CCCOc1ccc(Cl)cc1Cl,inactive,
O=C1c2ccccc2C(=O)N1SC(Cl)(Cl)Cl,inactive,
CNC(=O)Oc1ccccc1OC(C)C,inactive,
Cc1cc(C)nc(NC(=O)NS(=O)(=O)c2ccccc2C(=O)OC2COC2)n1,inactive,
CCCN(CCOc1c(Cl)cc(Cl)cc1Cl)C(=O)n1ccnc1,inactive,
CCS(=O)(=O)c1cccnc1S(=O)(=O)NC(=O)Nc1nc(OC)cc(OC)n1,inactive,
O=[N+]([O-])c1c(Cl)c(Cl)c(Cl)c(Cl)c1Cl,inactive,
COc1nn(CSP(=S)(OC)OC)c(=O)s1,inactive,
N#CN,inactive,
CN1CSC(=S)N(C)C1,inactive,
